These results are taken from article PMC7862700, “An all-to-all approach to the identification of sequence-specific readers for epigenetic DNA modifications on cytosine”.

Test in all cases: DAPPL (digital affinity profiling via proximity ligation, sequencing); 10 mM Tris-HCl pH 7.5, 50 mM NaCl, 1 mM DTT, 4% glycerol, room temperature, 30 min; GST-TFs on glutathione beads, 16-mer random dsDNA library, 0.1% formaldehyde crosslink after washing; high values mean tight binding
What all share (conditions): protein: recombinant; tags: N-terminal GST; dsDNA, one strand shown

One experiment concerns the target T1, FEV (Homo sapiens, UniProt Q99581 1-238).
T1 sequence: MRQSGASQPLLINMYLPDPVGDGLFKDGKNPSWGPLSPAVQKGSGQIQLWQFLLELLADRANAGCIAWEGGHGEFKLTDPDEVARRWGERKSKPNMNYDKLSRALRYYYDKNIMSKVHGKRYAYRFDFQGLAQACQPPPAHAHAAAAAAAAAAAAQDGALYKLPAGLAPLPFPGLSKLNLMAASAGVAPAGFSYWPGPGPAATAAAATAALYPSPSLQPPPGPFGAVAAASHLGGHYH
In short, it runs like this:
(§1)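 Binding signal is given per hexamer as its read frequency for a factor divided by its frequency in the tag-only sample. GST-fused human transcription factors were expressed in yeast, captured on glutathione beads, barcoded with DNA and pooled with that sample, then incubated with 200 nmole of a 16-mer random double-stranded DNA library in Tris/NaCl/DTT/glycerol buffer for 30 min at room temperature. The pools were then washed, crosslinked, proximity-ligated, amplified by PCR and sequenced on an Illumina NextSeq500.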

The target in a further experiment is ETV5 (Homo sapiens, UniProt P41161 1-510). The procedure, abridged:
as §1

Another experiment addresses T2, SPIC (Homo sapiens, UniProt Q8N5J4 1-248).
T2 sequence: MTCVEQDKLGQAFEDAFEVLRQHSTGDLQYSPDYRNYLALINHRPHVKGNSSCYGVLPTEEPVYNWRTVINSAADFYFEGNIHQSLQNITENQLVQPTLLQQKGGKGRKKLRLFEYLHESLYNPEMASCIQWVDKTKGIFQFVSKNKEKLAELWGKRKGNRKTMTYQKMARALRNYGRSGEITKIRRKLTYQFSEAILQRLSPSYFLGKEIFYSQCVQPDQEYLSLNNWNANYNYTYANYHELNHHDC
In short, it runs like this:
as §1

A further experiment concerns the target ELF4 (Homo sapiens, UniProt Q99607 1-663). The procedure, abridged:
as §1

Another experiment concerns the target T3, ELK4 (Homo sapiens, UniProt P28324-2 1-405).
T3 sequence: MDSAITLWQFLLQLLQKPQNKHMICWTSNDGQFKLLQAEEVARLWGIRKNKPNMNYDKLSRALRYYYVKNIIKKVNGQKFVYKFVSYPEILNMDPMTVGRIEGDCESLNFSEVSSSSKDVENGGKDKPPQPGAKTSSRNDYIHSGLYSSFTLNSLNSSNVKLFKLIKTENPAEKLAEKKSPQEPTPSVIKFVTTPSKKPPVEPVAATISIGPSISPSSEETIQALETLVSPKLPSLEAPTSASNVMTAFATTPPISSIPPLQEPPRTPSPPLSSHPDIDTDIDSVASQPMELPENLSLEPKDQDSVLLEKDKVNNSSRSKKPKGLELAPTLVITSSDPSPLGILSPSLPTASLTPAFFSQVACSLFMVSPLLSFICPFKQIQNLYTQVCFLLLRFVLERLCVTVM
The procedure, abridged:
as §1

For a further experiment, the target named is T4, ETV2 (Homo sapiens, UniProt O00321 1-342).
T4 sequence: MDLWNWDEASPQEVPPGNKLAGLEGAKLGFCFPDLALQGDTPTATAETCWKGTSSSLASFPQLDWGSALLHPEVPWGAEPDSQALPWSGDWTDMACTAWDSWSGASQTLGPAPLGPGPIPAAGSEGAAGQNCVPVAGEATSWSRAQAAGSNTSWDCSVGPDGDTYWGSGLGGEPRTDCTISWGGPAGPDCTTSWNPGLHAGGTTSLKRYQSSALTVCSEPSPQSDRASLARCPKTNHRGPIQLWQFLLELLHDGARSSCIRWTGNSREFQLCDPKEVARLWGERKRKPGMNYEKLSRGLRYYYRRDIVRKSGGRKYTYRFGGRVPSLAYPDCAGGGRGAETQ
The procedure, abridged:
as §1

In a further experiment the target is T5, ELF3 (Homo sapiens, UniProt P78545 1-371).
T5 sequence: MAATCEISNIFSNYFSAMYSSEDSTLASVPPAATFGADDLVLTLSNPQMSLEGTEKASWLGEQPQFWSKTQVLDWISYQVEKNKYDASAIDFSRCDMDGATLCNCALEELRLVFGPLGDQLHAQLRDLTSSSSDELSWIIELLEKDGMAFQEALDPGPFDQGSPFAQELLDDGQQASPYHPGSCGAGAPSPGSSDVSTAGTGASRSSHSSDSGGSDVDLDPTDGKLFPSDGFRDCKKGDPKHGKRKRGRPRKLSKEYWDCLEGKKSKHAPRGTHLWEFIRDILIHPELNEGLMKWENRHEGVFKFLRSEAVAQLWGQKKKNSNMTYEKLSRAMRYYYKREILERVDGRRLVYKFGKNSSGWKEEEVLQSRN
In short, it runs like this: as §1

The target in a further experiment is ETV1 (Homo sapiens, UniProt P50549 1-477). In short, it runs like this: as §1
ETV1, sequence (P50549 whole entry): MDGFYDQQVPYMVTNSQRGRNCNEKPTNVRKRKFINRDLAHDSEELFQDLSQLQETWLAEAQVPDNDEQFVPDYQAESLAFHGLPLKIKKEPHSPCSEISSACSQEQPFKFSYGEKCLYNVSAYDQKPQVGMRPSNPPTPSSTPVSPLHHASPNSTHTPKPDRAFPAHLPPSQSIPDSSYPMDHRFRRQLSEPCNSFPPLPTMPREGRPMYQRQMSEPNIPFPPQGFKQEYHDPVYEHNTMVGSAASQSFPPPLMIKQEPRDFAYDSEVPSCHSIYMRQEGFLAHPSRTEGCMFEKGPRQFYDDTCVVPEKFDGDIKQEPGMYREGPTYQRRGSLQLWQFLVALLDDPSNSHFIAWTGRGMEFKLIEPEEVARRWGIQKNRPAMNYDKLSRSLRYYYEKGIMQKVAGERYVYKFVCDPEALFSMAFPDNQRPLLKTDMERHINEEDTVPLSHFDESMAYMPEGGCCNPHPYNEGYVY
The target in a further experiment is CRX (Homo sapiens, UniProt O43186 1-299). The procedure, abridged:
as §1

ETV5, sequence (P41161 whole entry): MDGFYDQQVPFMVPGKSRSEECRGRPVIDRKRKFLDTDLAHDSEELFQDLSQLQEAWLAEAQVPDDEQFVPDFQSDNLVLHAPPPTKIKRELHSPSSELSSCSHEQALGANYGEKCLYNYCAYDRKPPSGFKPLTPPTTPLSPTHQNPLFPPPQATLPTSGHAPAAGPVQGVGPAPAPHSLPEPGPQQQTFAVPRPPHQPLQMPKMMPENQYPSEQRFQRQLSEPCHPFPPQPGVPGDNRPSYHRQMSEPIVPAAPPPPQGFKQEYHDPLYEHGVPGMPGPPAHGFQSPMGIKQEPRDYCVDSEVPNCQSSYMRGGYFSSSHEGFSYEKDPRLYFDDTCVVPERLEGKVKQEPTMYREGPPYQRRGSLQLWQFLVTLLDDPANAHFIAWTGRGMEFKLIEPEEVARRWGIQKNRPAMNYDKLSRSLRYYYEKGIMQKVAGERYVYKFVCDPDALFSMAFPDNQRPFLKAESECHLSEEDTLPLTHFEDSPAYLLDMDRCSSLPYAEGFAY
ELF4, sequence (Q99607 whole entry): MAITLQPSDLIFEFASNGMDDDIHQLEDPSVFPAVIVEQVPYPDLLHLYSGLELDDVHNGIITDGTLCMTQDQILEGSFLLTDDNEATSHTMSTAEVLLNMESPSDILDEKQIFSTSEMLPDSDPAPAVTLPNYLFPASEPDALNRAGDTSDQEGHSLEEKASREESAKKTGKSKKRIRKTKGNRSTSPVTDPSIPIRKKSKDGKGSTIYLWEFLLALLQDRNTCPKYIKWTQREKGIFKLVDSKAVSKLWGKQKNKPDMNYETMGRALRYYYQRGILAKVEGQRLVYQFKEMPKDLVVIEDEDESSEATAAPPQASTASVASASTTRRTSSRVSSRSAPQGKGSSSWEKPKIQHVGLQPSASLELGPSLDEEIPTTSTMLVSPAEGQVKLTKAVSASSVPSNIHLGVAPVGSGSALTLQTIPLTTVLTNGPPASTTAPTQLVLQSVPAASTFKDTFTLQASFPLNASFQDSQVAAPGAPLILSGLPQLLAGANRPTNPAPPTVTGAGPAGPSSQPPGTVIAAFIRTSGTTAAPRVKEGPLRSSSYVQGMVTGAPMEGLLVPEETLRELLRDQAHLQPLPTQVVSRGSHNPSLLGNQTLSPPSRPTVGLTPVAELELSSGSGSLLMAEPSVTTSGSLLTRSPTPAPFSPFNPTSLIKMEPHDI
CRX, sequence (O43186 whole entry): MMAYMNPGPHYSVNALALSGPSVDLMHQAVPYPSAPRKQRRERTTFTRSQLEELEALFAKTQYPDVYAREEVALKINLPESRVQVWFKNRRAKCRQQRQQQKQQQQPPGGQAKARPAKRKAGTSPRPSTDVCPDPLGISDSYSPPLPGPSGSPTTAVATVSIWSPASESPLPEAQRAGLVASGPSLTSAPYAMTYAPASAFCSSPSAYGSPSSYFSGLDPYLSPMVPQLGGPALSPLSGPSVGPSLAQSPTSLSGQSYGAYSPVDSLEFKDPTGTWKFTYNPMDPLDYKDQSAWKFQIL

CCATCC: the binding signal with FEV is 1.3 fold enrichment (6-mer frequency, TF over GST control); with ETV5, 1.27 fold enrichment (6-mer frequency, TF over GST control); with SPIC, 1.33 fold enrichment (6-mer frequency, TF over GST control); with ELF4 it was 1.27 fold enrichment (6-mer frequency, TF over GST control); with ELK4, 1.19 fold enrichment (6-mer frequency, TF over GST control); with ETV2 it was 1.19 fold enrichment (6-mer frequency, TF over GST control). The binding signal in the experiment with ELF3 was 1.12 fold enrichment (6-mer frequency, TF over GST control); with ETV1, 1.24 fold enrichment (6-mer frequency, TF over GST control).

TGCCAT: the binding signal in the experiment with FEV is 1.07 fold enrichment (6-mer frequency, TF over GST control); with ETV5 it was 1.03 fold enrichment (6-mer frequency, TF over GST control); with SPIC, 1.12 fold enrichment (6-mer frequency, TF over GST control); in the experiment with ELF4, 1.1 fold enrichment (6-mer frequency, TF over GST control); with ELK4, 1.11 fold enrichment (6-mer frequency, TF over GST control); with ETV2, 1.14 fold enrichment (6-mer frequency, TF over GST control). Moreover, the binding signal was 1.08 fold enrichment (6-mer frequency, TF over GST control) with ELF3 and 1.17 fold enrichment (6-mer frequency, TF over GST control) in the experiment with ETV1.

For TAGCGG, the binding signal with FEV is 1.12 fold enrichment (6-mer frequency, TF over GST control); with ETV5, 1.13 fold enrichment (6-mer frequency, TF over GST control); in the experiment with SPIC it was 1.04 fold enrichment (6-mer frequency, TF over GST control); with ELF4, 1 fold enrichment (6-mer frequency, TF over GST control); with ELK4, 1.06 fold enrichment (6-mer frequency, TF over GST control); with ETV2, 1.19 fold enrichment (6-mer frequency, TF over GST control). Further, the binding signal in the experiment with ELF3 is 1.02 fold enrichment (6-mer frequency, TF over GST control); in the experiment with CRX, 1.26 fold enrichment (6-mer frequency, TF over GST control); in the experiment with ETV1, 1.05 fold enrichment (6-mer frequency, TF over GST control).

On to GTAATG, for which the binding signal is 1.03 fold enrichment (6-mer frequency, TF over GST control) with FEV; 1.09 fold enrichment (6-mer frequency, TF over GST control) in the experiment with ETV5; 1.02 fold enrichment (6-mer frequency, TF over GST control) in the experiment with SPIC; 1.08 fold enrichment (6-mer frequency, TF over GST control) with ELF4; 1.09 fold enrichment (6-mer frequency, TF over GST control) in the experiment with ELK4; 1.04 fold enrichment (6-mer frequency, TF over GST control) with ETV2. In addition, the binding signal with ELF3 is 1.14 fold enrichment (6-mer frequency, TF over GST control); with CRX, 1 fold enrichment (6-mer frequency, TF over GST control); with ETV1, 1.22 fold enrichment (6-mer frequency, TF over GST control).

As for CCCATC, the binding signal in the experiment with FEV is 1.06 fold enrichment (6-mer frequency, TF over GST control); with ETV5 it was 1.16 fold enrichment (6-mer frequency, TF over GST control); in the experiment with SPIC, 1.27 fold enrichment (6-mer frequency, TF over GST control); with ELF4 it was 1.17 fold enrichment (6-mer frequency, TF over GST control); with ELK4, 1.3 fold enrichment (6-mer frequency, TF over GST control); with ETV2, 1.04 fold enrichment (6-mer frequency, TF over GST control). Besides, the binding signal with ELF3 was 1.09 fold enrichment (6-mer frequency, TF over GST control); with ETV1, 1.18 fold enrichment (6-mer frequency, TF over GST control).

Consider TGTCCC, for which the binding signal is 1.39 fold enrichment (6-mer frequency, TF over GST control) in the experiment with FEV; 1.35 fold enrichment (6-mer frequency, TF over GST control) in the experiment with ETV5; 1.26 fold enrichment (6-mer frequency, TF over GST control) with SPIC; 1.29 fold enrichment (6-mer frequency, TF over GST control) in the experiment with ELF4; 1.4 fold enrichment (6-mer frequency, TF over GST control) with ELK4; 1.44 fold enrichment (6-mer frequency, TF over GST control) with ETV2. The binding signal is 1.65 fold enrichment (6-mer frequency, TF over GST control) in the experiment with ELF3 and 1.31 fold enrichment (6-mer frequency, TF over GST control) with ETV1.

In the case of GTCACA, the binding signal with FEV is 1.11 fold enrichment (6-mer frequency, TF over GST control); in the experiment with ETV5, 1.1 fold enrichment (6-mer frequency, TF over GST control); with SPIC, 1.04 fold enrichment (6-mer frequency, TF over GST control); with ELF4, 1.08 fold enrichment (6-mer frequency, TF over GST control); with ELK4, 1.07 fold enrichment (6-mer frequency, TF over GST control); in the experiment with ETV2 it was 1.01 fold enrichment (6-mer frequency, TF over GST control). Besides, the binding signal in the experiment with ELF3 was 1.08 fold enrichment (6-mer frequency, TF over GST control); with ETV1, 1.06 fold enrichment (6-mer frequency, TF over GST control).
